CYP2C9 inhib – inhibitors of human CYP2C9; CYP2C9 Supersomes, luciferin-H conversion, luminescence; inhibition, % at 5 µM; hit rate 20% among 96,000; AID 777;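 active = blocking of liver enzyme CYP2C9 beyond about 50% at 5 µM, limit read from the data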
CYP2C19 inhib – inhibitors of human CYP2C19 | P33261 | CYP2C19 Supersomes, luciferin-H EGE luminescence, 30 min | inhibition, % at 5 µM | hit rate 21% among 96,000 | AID 778;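 active = CYP2C19 inhibition above a set limit at 5 µM in the primary screen, cut at about 50% in these data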;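 also: plate controls were negative control wells for no effect and 2.5 mM tranylcypromine positive control for full effect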
CYP2C9 activ – activators of human CYP2C9 | recombinant CYP2C9, luciferin-H conversion, luminescence; hits give high values; factor 1 = untreated enzyme, 0 = blocked | activation factor at 5 µM | hit rate 1.4% among 96,000;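 active = activation factor of 2 or more for CYP2C9 at a 5 µM dose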;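 also: 0 = sulfaphenazole-blocked wells and 1 = vehicle-only wells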
CYP2C19 act – activators of human cytochrome P450 2C19; P33261; recombinant CYP2C19, luciferin-H EGE luminescence; hits give high values; 0 = fully inhibited enzyme, 1 = untreated enzyme; activation factor at 5 µM; 96,000 tested, under 10 active;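 active = activation factor of at least 2 at 5 µM in the primary screen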;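 also: 0 = wells with 2.5 mM tranylcypromine and 1 = vehicle-only wells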
Pyk2 oligo antag – Pyk2 (human) oligomerization antagonism | z-score (the deposit names both 25 µM and 10 µM) | Q293 cells, Pyk2 FERM NanoBiT luminescence; hits give low values | AID 1347419 | hit rate 0.83% among 99,000 | Q14289;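 active = Z-score of -3 or lower, scaled per plate to the spread of control and sample wells; inactive = z-score above -3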;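 also: negative z-score means lost luminescence so less FERM oligomerization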
Target sequence (Q14289 whole entry, looked up): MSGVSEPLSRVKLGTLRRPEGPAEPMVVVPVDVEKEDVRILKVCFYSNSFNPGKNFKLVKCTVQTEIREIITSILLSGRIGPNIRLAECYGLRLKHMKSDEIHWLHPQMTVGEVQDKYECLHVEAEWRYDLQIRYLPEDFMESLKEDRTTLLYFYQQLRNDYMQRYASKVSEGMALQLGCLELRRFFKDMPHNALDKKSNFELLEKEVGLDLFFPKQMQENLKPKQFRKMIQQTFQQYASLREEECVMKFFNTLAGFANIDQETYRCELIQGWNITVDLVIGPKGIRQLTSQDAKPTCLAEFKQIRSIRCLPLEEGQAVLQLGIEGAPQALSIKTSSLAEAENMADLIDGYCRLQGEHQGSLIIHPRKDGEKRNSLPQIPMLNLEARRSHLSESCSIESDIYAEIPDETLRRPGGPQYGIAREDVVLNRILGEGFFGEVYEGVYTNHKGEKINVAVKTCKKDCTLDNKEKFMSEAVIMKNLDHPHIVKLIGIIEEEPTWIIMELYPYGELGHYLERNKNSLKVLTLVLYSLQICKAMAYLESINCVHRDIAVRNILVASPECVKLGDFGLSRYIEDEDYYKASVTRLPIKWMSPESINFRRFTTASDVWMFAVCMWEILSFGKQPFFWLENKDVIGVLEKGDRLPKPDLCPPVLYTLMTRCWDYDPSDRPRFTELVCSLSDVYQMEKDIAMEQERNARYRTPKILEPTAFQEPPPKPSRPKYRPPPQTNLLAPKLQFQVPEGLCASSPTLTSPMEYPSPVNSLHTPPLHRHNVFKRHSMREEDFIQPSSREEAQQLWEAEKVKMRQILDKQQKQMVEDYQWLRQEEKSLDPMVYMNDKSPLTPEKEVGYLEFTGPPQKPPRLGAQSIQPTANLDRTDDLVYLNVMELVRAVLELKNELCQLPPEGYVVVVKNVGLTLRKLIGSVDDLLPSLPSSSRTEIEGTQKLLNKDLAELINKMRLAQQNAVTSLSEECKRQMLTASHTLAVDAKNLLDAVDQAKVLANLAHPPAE
An asterisk follows results filed as active; nt = no result given. Rows were chosen to be rich in hits. Some 28% of all compounds tested hit in one or more screens of this group.

SMILES | CYP2C9 inhib | CYP2C19 inhib | CYP2C9 activ | CYP2C19 act | Pyk2 oligo antag
O=C(CSc1nnc(NCc2ccccc2)s1)c1ccco1 | 81* | 62* | 0.2 | 0.4 | 0.64
Cc1cc(NCCCn2ccnc2)n2ncc(-c3ccccc3)c2n1 | 98* | 99* | 0 | 0 | -0.1
Cc1ccc(S(=O)(=O)Cn2nnnc2C(CC(C)C)N2CCN(c3ccccc3)CC2)cc1 (stereo not drawn) | nt | nt | nt | nt | 0.06
Cc1c(Cl)cccc1NC(=O)c1ccc(-n2ccnc2)nc1 | 98* | 99* | 0 | 0 | 0.59
O=S(=O)(Nc1ncn[nH]1)c1ccc2ccccc2c1 | -4 | -12 | 1 | 1.1 | -0.77
COc1ccc(NS(=O)(=O)c2ccc(OCC(=O)N3CCOCC3)cc2)cc1 | 13 | 20 | 0.9 | 0.8 | 0.29
COC(=O)c1sc(N)c(C(=O)OC)c1COC(=O)c1c(C)noc1C | 97* | 96* | 0 | 0 | -0.8
O=P1(c2ccccc2)C=Cn2c1cc1c2CCCC1 (stereo not drawn) | nt | nt | nt | nt | -0.31
O=C(CCN1C(=O)c2ccccc2C1=O)N1CCN(Cc2ccccc2)CC1 | nt | nt | nt | nt | 0.34
O=C(O)CN1CCNCC1 | -5 | 6 | 1.1 | 0.9 | nt
N#Cc1ccc(CSc2nnc(-c3ccccc3)n2Cc2ccco2)cc1 | 42 | 12 | 0.6 | 0.9 | -1.2
Cc1occc1-c1nnc(SCC(=O)NC(=O)NC(C)C)n1N | -6 | 1 | 1.1 | 1 | 0.89
Cc1ccc(C(=O)CSc2cc(C)nc(SCC(=O)c3ccccc3)n2)cc1 | 73* | 33 | 0.3 | 0.7 | -1.9
CCOC(CNC(=O)c1cccn2c(=O)c3cc(Cl)ccc3nc12)OCC | 66* | 22 | 0.3 | 0.8 | -0.33
O=C1O/C(=C/C(=O)N2CCOCC2)c2ccccc21 | nt | nt | nt | nt | 0.22
O=C1CCCc2ccccc2N1Cc1ccccc1Cl | 46 | 88* | 0.5 | 0.1 | -1
CC(=O)c1cccc(NC(=O)c2cccc(S(=O)(=O)N(C)C)c2)c1 | -2 | 0 | 1 | 1 | 1.5
CCc1ccc(NC(=O)N(CCCN2CCOCC2)Cc2cccs2)cc1 | 59* | 36 | 0.4 | 0.6 | nt
CN(c1ccccc1)S(=O)(=O)c1ccc(C(=O)OCC(=O)N2CCOCC2)cc1 | 48 | 55* | 0.5 | 0.5 | 1.1
CCOC(=O)N1CCN(C(=O)Cn2cc3c(n2)CCCC3)CC1 | 2 | 10 | 1 | 0.9 | 0.25
CCOC(=O)C1=C(C)NC(=O)NC1c1ccc(Br)s1 (stereo not drawn) | 37 | 78* | 0.6 | 0.2 | -0.57
CS(=O)(=O)N1CC(C(=O)NC2CC2)Oc2ccc(Cl)cc21 (stereo not drawn) | 29 | 46 | 0.7 | 0.5 | -0.38
CCCc1nnc(SCCSc2nnc(CCC)n2N)n1N | -6 | -1 | 1.1 | 1 | -0.22
CC(C)OC(=O)Cn1c(=O)oc2ccccc21 | -15 | 23 | 1.2 | 0.8 | -0.34
O=C(N/N=C/c1ccc2cccc(OCc3ccccc3)c2n1)c1ccc(Cl)cc1 | -5 | 8 | 1.1 | 0.9 | -3.1*
SMILES | CYP2C9 inhib | CYP2C19 inhib | CYP2C9 activ | CYP2C19 act | Pyk2 oligo antag
COc1cccc(C(=O)NCc2ccccc2OC)c1 | -86 | 37 | 1.9 | 0.6 | 0.02
Cc1ccc(C2C(=O)N(C3CCCC3)CC(=O)N2CC2COc3ccccc3O2)cc1 (stereo not drawn) | -8 | 10 | 1.1 | 0.9 | -1.5
O=C1c2cnc3nc(SCc4cccc(Cl)c4)nn3c2CC2c3ccccc3CCN12 (stereo not drawn) | 46 | -8 | 0.5 | 1.1 | -0.78
COc1ccc(-c2cc(OC)c3c(C)oc(C)c3c(=O)c2)cc1OC | 99* | 85* | 0 | 0.2 | 1.2
Cc1ccc(C(=O)Nc2sc(C)c(-c3ccccc3)c2C(N)=O)cc1[N+](=O)[O-] | 40 | 9 | 0.6 | 0.9 | -2.9
Cc1cccc(-n2ncc3c(NCCCn4ccnc4)ncnc32)c1 | 91* | 90* | 0.1 | 0.1 | nt
CCc1nnc(NC(=O)CSc2nc3c(cc2C#N)CCC3)s1 | 6 | 5 | 0.9 | 1 | -0.99
COc1ccc(OC)c(S(=O)(=O)N2CCC(C(=O)Nc3cccc(C)c3)CC2)c1 | -32 | 88* | 1.3 | 0.1 | -0.65
O=C(N/N=C\c1ccccn1)C1COc2cc3ccccc3cc2O1 (stereo not drawn) | -4 | 14 | 1 | 0.9 | 0.13
CCOc1cccc(C(=O)Nc2ccc3oc(Cc4ccc(Cl)cc4)nc3c2)c1 | 58* | 47 | 0.4 | 0.5 | 0.87
COCCn1nnnc1C(c1cc2cc(C)cc(C)c2[nH]c1=O)N1CCN(c2ccccc2F)CC1 (stereo not drawn) | 78* | 35 | 0.2 | 0.7 | 0.35
CCc1nnc(NC(=O)[C@@H]2CCCN2S(=O)(=O)c2ccc3c(c2)OCCO3)s1 | 45 | 16 | 0.6 | 0.8 | 0.84
Cc1ccc2c(CC(=O)NCc3ccc4c(c3)OCO4)coc2c1 | 79* | 52* | 0.2 | 0.5 | 0.07
COC(=O)C1=C(C)N=C2SC(C#N)=C(N)N2C1c1ccc(OCc2ccccc2)cc1 (stereo not drawn) | 69* | 32 | 0.3 | 0.7 | -2.8
C1=CC2CC1CC2CNCc1ccco1 (stereo not drawn) | -7 | 10 | 1.1 | 0.9 | 0.1
O=S(=O)(NCc1csc(-c2cccnc2)n1)c1ccc(Cl)s1 | 62* | 76* | 0.4 | 0.2 | nt
Cc1cc2ncn(CC(O)COC3CCCCC3)c2cc1C (stereo not drawn) | 86* | 64* | 0.1 | 0.4 | 1.9
CS(=O)(=O)N1CCC(C(=O)N2CCc3ccccc3C2)CC1 | -23 | 95* | 1.2 | 0.1 | 1.1
CC(=O)NCCOc1nc(N(C)C)nc(N(C)C)n1 | 2 | 4 | 1 | 1 | 0.95
OCCCc1nc2n(n1)C(c1ccccc1Cl)C=C(c1cccs1)N2 (stereo not drawn) | 51* | 39 | 0.5 | 0.6 | 0.18
O=c1c([N+](=O)[O-])c(N2CCCCC2)c2ccccc2n1-c1ccccc1 | -12 | -9 | 1.1 | 1.1 | -0.82
CC(=O)N1CCN(S(=O)(=O)c2cccc(C(=O)NC3CCCc4ccccc43)c2)CC1 (stereo not drawn) | 28 | 8 | 0.7 | 0.9 | 1.5
COc1ccc2nc(NCCCNC(=O)c3cc(OC)c(OC)c(OC)c3)c(C#N)cc2c1 | 24 | 26 | 0.8 | 0.7 | 0.68
O=C(NC1CC2CCC1C2)C1COc2ccccc2O1 (stereo not drawn) | 1 | 52* | 1 | 0.5 | 0.21
O=C(NCc1ccccc1)C1CCCN(S(=O)(=O)c2cccnc2)C1 (stereo not drawn) | 13 | 19 | 0.9 | 0.8 | 0.46
COCCn1nnnc1C(c1cccs1)N1CCN(c2cc(C)ccc2C)CC1 (stereo not drawn) | 62* | 38 | 0.4 | 0.6 | -1.7
c1ccc(SCc2nc3ccccc3[nH]2)cc1 | 16 | 90* | 0.8 | 0.1 | 0.28
Cc1nc(N2CCN(C(=O)COc3ccccc3)CC2)c2c(C)c(C)sc2n1 | 93* | 36 | 0.1 | 0.6 | -0.9
CC1CCc2nc(NC(=O)CSc3nc4ccccc4o3)sc2C1 (stereo not drawn) | 43 | 22 | 0.6 | 0.8 | 1.9
Cc1ccc(Nc2nc(N)nc(CN3CCc4ccccc4C3)n2)cc1 | 52* | 55* | 0.5 | 0.4 | -0.55

Source: PubChem BioAssay (Sanford-Burnham Center for Chemical Genomics)
